# Experimental data reported in the supplement of paper PMC8728848.
# Shown is part of a subset that was picked to be rich in the strongest signals.
# Tests used:
# Assay in all cases: glycan array binding signal (z-score within array); higher = stronger binding
# Details in all cases: glycan notation: IUPAC condensed, linker removed
# [1] = biological target: Fuc(a1-2)Gal
# How it was run: (§1)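 Glycan array data were curated from 3228 arrays in the Consortium for Functional Glycomics database and kept only where the protein sequence was available. Glycan names were converted to IUPAC-condensed notation, and columns mapping to the same glycan were averaged. The binding signal is a within-array Z-score, averaged across arrays of the same protein sequence at different concentrations or buffers and across linkers. Negative Z-scores can be read as non-binding.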
# [2] = biological target: Fuc(a1-2)Gal(b1-3)GalNAc(b1-4)[Neu5Ac(a2-3)]Gal(b1-4)Glc
# How it was run: as §1
# [3] = biological target: Fuc(a1-2)Gal(b1-3)GlcNAc(b1-3)[Neu5Ac(a2-6)Gal(b1-4)GlcNAc(b1-6)]Gal(b1-4)Glc
# How it was run: as §1
# [4] = biological target: Fuc(a1-2)[Gal(a1-3)]Gal(b1-3)GlcNAc
# How it was run: as §1
# [5] = biological target: Fuc(a1-2)[Gal(a1-3)]Gal(b1-4)[Fuc(a1-3)]Glc
# How it was run: as §1
# [6] = biological target: Fuc(a1-2)[Gal(a1-3)]Gal(b1-4)[Fuc(a1-3)]GlcNAc(b1-3)GalNAc
# How it was run: as §1
# [7] = biological target: Fuc(a1-3)[Gal(b1-4)]Glc6S
# How it was run: as §1
# [8] = biological target: Fuc(a1-3)[Gal3S(b1-4)]Glc
# How it was run: as §1
# [9] = biological target: Gal(a1-3)[Gal(a1-4)]Gal(b1-4)GlcNAc
# How it was run: as §1
# [10] = biological target: Gal(a1-4)Gal(b1-4)GlcNAc(b1-2)Man(a1-3)[Gal(a1-4)Gal(b1-4)GlcNAc(b1-2)Man(a1-6)]Man(b1-4)GlcNAc(b1-4)GlcNAc
# How it was run: as §1
# [11] = biological target: Gal(b1-2)Gal
# How it was run: as §1
# [12] = biological target: Gal(b1-3)GlcNAc(b1-3)Gal(b1-4)GlcNAc(b1-2)Man(a1-3)[Gal(b1-3)GlcNAc(b1-3)Gal(b1-4)GlcNAc(b1-2)Man(a1-6)]Man(b1-4)GlcNAc(b1-4)GlcNAc
# How it was run: as §1
# [13] = biological target: Gal(b1-4)Glc
# How it was run: as §1
# [14] = biological target: Gal(b1-4)GlcNAc(b1-2)[Gal(b1-4)GlcNAc(b1-4)]Man(a1-3)[GlcNAc(b1-4)][Gal(b1-4)GlcNAc(b1-2)[Gal(b1-4)GlcNAc(b1-6)]Man(a1-6)]Man(b1-4)GlcNAc(b1-4)GlcNAc
# How it was run: as §1
# [15] = biological target: Gal(b1-4)GlcNAc(b1-3)Gal(b1-4)GlcNAc(b1-3)Gal(b1-4)GlcNAc(b1-3)Gal(b1-4)GlcNAc(b1-3)Gal(b1-4)GlcNAc(b1-2)[Gal(b1-4)GlcNAc(b1-3)Gal(b1-4)GlcNAc(b1-3)Gal(b1-4)GlcNAc(b1-3)Gal(b1-4)GlcNAc(b1-3)Gal(b1-4)GlcNAc(b1-6)]Man(a1-6)[Gal(b1-4)GlcNAc(b1-3)Gal(b1-4)GlcNAc(b1-3)Gal(b1-4)GlcNAc(b1-3)Gal(b1-4)GlcNAc(b1-3)Gal(b1-4)GlcNAc(b1-2)Man(a1-3)]Man(b1-4)GlcNAc(b1-4)[Fuc(a1-6)]GlcNAc
# How it was run: as §1
# [16] = biological target: Gal(b1-4)GlcNAc(b1-3)Gal(b1-4)GlcNAc(b1-3)Gal(b1-4)GlcNAc(b1-3)Gal(b1-4)GlcNAc(b1-3)Gal(b1-4)GlcNAc(b1-3)Gal(b1-4)GlcNAc(b1-2)Man(a1-3)[Gal(b1-4)GlcNAc(b1-3)Gal(b1-4)GlcNAc(b1-3)Gal(b1-4)GlcNAc(b1-3)Gal(b1-4)GlcNAc(b1-3)Gal(b1-4)GlcNAc(b1-3)Gal(b1-4)GlcNAc(b1-2)Man(a1-6)]Man(b1-4)GlcNAc(b1-4)GlcNAc
# How it was run: as §1
# [17] = biological target: Gal3S(b1-4)Glc6S
# How it was run: as §1
# [18] = biological target: Gal3S6S(b1-4)GlcNAc
# How it was run: as §1
# [19] = biological target: Gal3S6S(b1-4)GlcNAc6S
# How it was run: as §1
# [20] = biological target: GalNAc(a1-3)GalNAc(b1-3)Gal(a1-4)Gal(b1-4)Glc
# How it was run: as §1
# [21] = biological target: GalNAc(b1-3)GlcNAc
# How it was run: as §1
# [22] = biological target: GalNAc(b1-4)Gal(b1-4)Glc
# How it was run: as §1
# [23] = biological target: GalNAc(b1-4)GlcNAc(b1-3)GalNAc(b1-4)GlcNAc
# How it was run: as §1
# [24] = biological target: Glc(a1-6)Glc(a1-6)Glc
# How it was run: as §1
# [25] = biological target: GlcNAc(b1-3)Fuc
# How it was run: as §1
# [26] = biological target: GlcNAc(b1-3)Gal(b1-4)GlcNAc(b1-3)Gal(b1-4)GlcNAc(b1-2)Man(a1-3)[GlcNAc(b1-3)Gal(b1-4)GlcNAc(b1-3)Gal(b1-4)GlcNAc(b1-2)Man(a1-6)]Man(b1-4)GlcNAc(b1-4)[Fuc(a1-6)]GlcNAc
# How it was run: as §1
# [27] = biological target: GlcNAc(b1-3)Gal(b1-4)GlcNAc(b1-3)Gal(b1-4)GlcNAc(b1-3)Gal(b1-4)GlcNAc(b1-3)Gal(b1-4)GlcNAc(b1-2)Man(a1-3)[GlcNAc(b1-3)Gal(b1-4)GlcNAc(b1-3)Gal(b1-4)GlcNAc(b1-3)Gal(b1-4)GlcNAc(b1-3)Gal(b1-4)GlcNAc(b1-2)Man(a1-6)]Man(b1-4)GlcNAc(b1-4)[Fuc(a1-6)]GlcNAc
# How it was run: as §1
# [28] = biological target: GlcNAc(b1-3)Gal(b1-4)GlcNAc(b1-6)[GlcNAc(b1-3)]Gal(b1-4)GlcNAc
# How it was run: as §1
# [29] = biological target: GlcNAc(b1-3)[GlcNAc(b1-6)]GalNAc
# How it was run: as §1
# [30] = biological target: GlcNAc(b1-4)[GlcNAc(b1-6)]GalNAc
# How it was run: as §1
binder,measurement,setting,value
PX9961K-bvu-480-28-480 (Bacteroides vulgatus) (protein) NKIPTTMAFRTVTDVDNAVNGLYDLMSGSGYYGAAMFAYGDMKGDDMQSSEESGVCNTCYMFNHRPNSLNAGSLWGRPFYILREAWNILNAIAEGKIESGDEKKLNALKGETMAVIALCQFDLTRCFGYPYTKDKGASLGAPLIDHLVGTYENPPRSTVAQAYDFIIETLEEAVTLMSEEKNNGRMNKYAARALLARIYLYHDDNRKAFDLADQLIKDADTSGSYALYPHEKYVAAWSVEAKFGSESFFEIANSVDDTPGRDSWGYLLNWYGYQKGFVTQKYAEQMLADPGDVRGHLLEENKYAGKTVWWLYKLRGTDLKTAPLECNNVVLRLSEVYLIAAEAGCKLGGDAAVQGLGYLNEIVKRGNPDNEVTMADYTLDRVLDERSKELVGEGHRFFDLLRNGKTIVRKGGYHLPSVDEEVDWDFYKCVLPIPEDQFIFSPEMEQNPGYPKN,glycan array binding signal (z-score),[1],-0.335
same,glycan array binding signal (z-score),[2],-0.817
same,glycan array binding signal (z-score),[3],-0.084
same,glycan array binding signal (z-score),[4],-0.605
same,glycan array binding signal (z-score),[5],0.151
same,glycan array binding signal (z-score),[6],-0.75
same,glycan array binding signal (z-score),[7],0.583
same,glycan array binding signal (z-score),[8],0.709
same,glycan array binding signal (z-score),[9],3.09
same,glycan array binding signal (z-score),[10],1.47
same,glycan array binding signal (z-score),[11],0.817
same,glycan array binding signal (z-score),[12],0.157
same,glycan array binding signal (z-score),[13],-0.177
same,glycan array binding signal (z-score),[14],0.328
same,glycan array binding signal (z-score),[15],1.61
same,glycan array binding signal (z-score),[16],1.2
same,glycan array binding signal (z-score),[17],0.273
same,glycan array binding signal (z-score),[18],0.512
same,glycan array binding signal (z-score),[19],1.05
same,glycan array binding signal (z-score),[20],-0.347
same,glycan array binding signal (z-score),[21],0.085
same,glycan array binding signal (z-score),[22],0.362
same,glycan array binding signal (z-score),[23],-0.336
same,glycan array binding signal (z-score),[24],-0.638
same,glycan array binding signal (z-score),[25],1.16
same,glycan array binding signal (z-score),[26],1.89
same,glycan array binding signal (z-score),[27],0.909
same,glycan array binding signal (z-score),[28],1.77
same,glycan array binding signal (z-score),[29],-0.501
same,glycan array binding signal (z-score),[30],0.135
